Experimental data reported in ChEMBL document CHEMBL4513146, “CO-ADD screening of Karazin Kharkiv National University (Ukraine) compounds”.
Results with a measured potency or affinity are listed apart.

system: Cryptococcus neoformans; conditions: Concentration 32 ug.mL-1; ASSAY_TEST Inhibition of Fungal Growth; detection method Resazurin; Absorption (OD600-OD570); plate type 384well; NBS; CORNING #3640

**Q.** Which Inhibition does the source give for `Cc1ccc(Sc2nccn3c(=O)n(CC(=O)Nc4ccccc4C)nc23)c(C)c1` here?
**A.** The Inhibition was -25.74%.

**Q.** For `Cc1nnc2c(=O)n(CC(=O)Nc3ccc(Cl)cc3F)c3ccccc3n12`, which Inhibition is on record?
**A.** The Inhibition was -18.26%.

**Q.** For `Cc1cccc(NC(=O)CSc2nnc3c4cc(-c5ccc(F)cc5)nn4ccn23)c1C`, which Inhibition is on record?
**A.** Its Inhibition is -21.34%.

**Q.** Which Inhibition does the source give for `CC(C)c1ccc(NC(=O)Cn2nc3c(N4CCCC4)nccn3c2=O)cc1` here?
**A.** Its Inhibition is -12.68%.

**Q.** Which Inhibition does the source give for `COc1ccc(OC)c(NC(=O)Cn2nc3c4cc(-c5ccc(F)cc5)nn4ccn3c2=O)c1` here?
**A.** Its Inhibition is -6.46%.

**Q.** With `O=c1c2sccc2n2c(=O)n(Cc3ccccc3Cl)nc2n1CCc1ccccc1` as the molecule, how does the Inhibition read?
**A.** The Inhibition was -28.45%.

**Q.** `Cc1ccc(Sc2nccn3c(=O)n(CC(=O)N4CCN(c5ccccc5)CC4)nc23)c(C)c1` was tested. Which Inhibition did it give?
**A.** The Inhibition was -7.85%.

**Q.** `CCOc1ccc(-n2ccn3c(SCC(=O)c4ccc(OC)c(OC)c4)nnc3c2=O)cc1` was tested. Which Inhibition did it give?
**A.** The Inhibition was -6.73%.

**Q.** Which Inhibition does the source give for `O=C(Cn1nc2c(N3CCSCC3)nc3ccccc3n2c1=O)NCc1ccccc1` here?
**A.** The Inhibition was -23.77%.

**Q.** For `CCC(Sc1nnc2c(=O)n(-c3ccccc3)ccn12)C(=O)Nc1cc(F)ccc1F` (stereo unspecified), which Inhibition is on record?
**A.** Its Inhibition is -17.31%.

**Q.** `Cc1cc(C)c(NC(=O)Cn2nc3c4cc(-c5ccc(C)c(C)c5)nn4ccn3c2=O)c(C)c1` was tested. Which Inhibition did it give?
**A.** The Inhibition was -17.51%.

**Q.** For `COc1cccc(-n2ccn3c(SCC(=O)Nc4cc(F)ccc4F)nnc3c2=O)c1`, which Inhibition is on record?
**A.** The Inhibition was -8.94%.

**Q.** Which Inhibition does the source give for `O=C(Cn1nc2ccc(SCc3ccc(Cl)cc3)nn2c1=O)NCc1ccccc1` here?
**A.** The Inhibition was -17.55%.

**Q.** With `COc1cccc(-n2ccn3c(SCC(=O)N4CCN(c5ccc(F)cc5)CC4)nnc3c2=O)c1` as the molecule, how does the Inhibition read?
**A.** The Inhibition was -10.47%.

**Q.** How did the Inhibition turn out when `CCOc1ccc(-n2ccn3c(SCC(=O)Nc4ccc(F)cc4F)nnc3c2=O)cc1` was run?
**A.** The Inhibition was -5.09%.

**Q.** `Cc1nnc2c(S(=O)(=O)N(Cc3ccccc3F)c3cc(F)cc(F)c3)cccn12` was tested. Which Inhibition did it give?
**A.** The Inhibition was -4.37%.

**Q.** `COc1ccc(N(Cc2ccc(Cl)cc2)S(=O)(=O)c2ccc3nncn3c2)cc1` was tested. Which Inhibition did it give?
**A.** Its Inhibition is -7.19%.

**Q.** With `Cc1ccc(Cn2c(=O)c3ccc(C(=O)NC4CCCC4)cc3n3c(=O)n(CC#N)nc23)cc1` as the molecule, how does the Inhibition read?
**A.** The Inhibition was -4.65%.

**Q.** Which Inhibition does the source give for `CN(Cc1ccccc1)C(=O)CSc1nnc2c3cc(-c4ccccc4)nn3ccn12` here?
**A.** The Inhibition was -6.97%.

**Q.** For `CCc1ccc(Cn2c(=O)c3sccc3n3c(=O)n(Cc4c(F)cccc4Cl)nc23)cc1`, which Inhibition is on record?
**A.** The Inhibition was -25.59%.

**Q.** How did the Inhibition turn out when `O=c1n(Cc2nc(-c3ccc(F)cc3)no2)nc2ccc(-c3ccccc3)nn12` was run?
**A.** The Inhibition was -18.94%.

**Q.** For `COc1ccc(C)cc1NC(=O)Cn1nc2ccc(SCc3ccc(Cl)cc3)nn2c1=O`, which Inhibition is on record?
**A.** Its Inhibition is -20.73%.

**Q.** Which Inhibition does the source give for `COc1ccc(C)cc1NC(=O)Cn1nc2c3cc(-c4ccc(C)c(C)c4)nn3ccn2c1=O` here?
**A.** The Inhibition was -9.82%.

**Q.** `CCOc1ccc(-n2ccn3c(SC(C)C(=O)Nc4ccc(OC)cc4)nnc3c2=O)cc1` (stereo unspecified) was tested. Which Inhibition did it give?
**A.** Its Inhibition is -11.44%.

**Q.** `CC(C)CCn1c(=O)c2sccc2n2c(=O)n(Cc3c(F)cccc3Cl)nc12` was tested. Which Inhibition did it give?
**A.** Its Inhibition is -27.55%.

**Q.** How did the Inhibition turn out when `COc1ccc(NC(=O)Cn2nc3c(N4CCCC4)nccn3c2=O)cc1` was run?
**A.** The Inhibition was -6.3%.
